# Laboratory results from PMC4336329 (PLoS ONE, 2015).
# The whole screen tested about 310,000 compounds, of which about 14,000 (4.5%) showed an effect of 50% or more. Effects have a minus sign here. The sample holds strong results, similar compounds and a random draw of the others, so the mix is not that of the screen.
# Target: human ether-à-go-go-related gene (hERG) potassium channel (human, UniProt Q12809)
# Assay: primary screen, population patch clamp on CHO cells stably expressing hERG; higher = less effect of the substance
# 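Also: peak tail current of the secondary pulse compared with the same well before compound.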
# Sequence of human ether-à-go-go-related gene (hERG) potassium channel (Q12809 whole entry, looked up): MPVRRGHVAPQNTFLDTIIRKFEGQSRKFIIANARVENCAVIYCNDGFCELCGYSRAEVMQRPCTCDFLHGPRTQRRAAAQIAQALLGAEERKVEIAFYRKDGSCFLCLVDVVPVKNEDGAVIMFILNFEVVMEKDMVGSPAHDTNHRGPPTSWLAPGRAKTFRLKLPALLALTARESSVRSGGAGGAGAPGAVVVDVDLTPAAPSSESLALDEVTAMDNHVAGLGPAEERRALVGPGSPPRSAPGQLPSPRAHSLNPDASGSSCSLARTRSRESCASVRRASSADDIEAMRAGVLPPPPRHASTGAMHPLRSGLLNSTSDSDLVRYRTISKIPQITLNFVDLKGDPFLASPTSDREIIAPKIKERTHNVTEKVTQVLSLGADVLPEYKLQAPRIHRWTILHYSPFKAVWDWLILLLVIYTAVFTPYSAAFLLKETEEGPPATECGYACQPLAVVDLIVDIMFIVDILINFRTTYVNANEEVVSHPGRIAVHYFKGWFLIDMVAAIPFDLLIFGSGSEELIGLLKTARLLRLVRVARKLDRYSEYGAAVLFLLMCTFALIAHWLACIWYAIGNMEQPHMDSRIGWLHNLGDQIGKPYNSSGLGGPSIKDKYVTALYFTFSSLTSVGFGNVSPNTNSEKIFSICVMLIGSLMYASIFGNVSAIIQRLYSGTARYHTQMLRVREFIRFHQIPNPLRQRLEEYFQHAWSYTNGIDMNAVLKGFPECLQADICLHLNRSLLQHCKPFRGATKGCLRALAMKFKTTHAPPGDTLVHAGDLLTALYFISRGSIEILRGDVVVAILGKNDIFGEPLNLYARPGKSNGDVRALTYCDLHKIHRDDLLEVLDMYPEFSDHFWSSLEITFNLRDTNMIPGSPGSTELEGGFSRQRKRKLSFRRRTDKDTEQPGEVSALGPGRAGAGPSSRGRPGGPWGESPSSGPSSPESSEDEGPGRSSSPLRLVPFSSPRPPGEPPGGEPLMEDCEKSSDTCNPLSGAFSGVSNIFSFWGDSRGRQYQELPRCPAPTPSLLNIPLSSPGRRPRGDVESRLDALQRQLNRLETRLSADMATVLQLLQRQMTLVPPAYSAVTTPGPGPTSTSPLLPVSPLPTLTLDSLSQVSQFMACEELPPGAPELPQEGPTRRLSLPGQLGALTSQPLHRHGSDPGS
row,Structure (SMILES),"hERG current change (%, negative = inhibition) at 10uM [%]"
1,COc1ccccc1/C=C(/NC(=O)c1ccccc1)C(=O)NCCCn1ccnc1,2.6
2,Cc1cc(C)n(C(=O)C2CCCN2S(=O)(=O)c2ccc(Cl)cc2)n1 (stereo not drawn),-7.48
3,O=C(NC(=S)Nc1cc(Cl)ccc1N1CCOCC1)c1ccc(-c2cccc(Cl)c2)o1,8.91
4,Cc1ccc(-n2nnnc2SCC(=O)NCCC2=CCCCC2)c(C)c1,-13.1
5,Cc1ccc(S(=O)(=O)Cc2ccc(C(=O)N3CCN(c4ccc(F)cc4)CC3)o2)cc1,-69.5
6,CC1CCCN(CCCNC(=O)CN2C(=O)CSc3ccc(S(=O)(=O)N4CCOCC4)cc32)C1 (stereo not drawn),19.5
7,COc1cc(C(=O)N2CCN(c3ccc(C)cc3C)CC2)cc(OC)c1OC,-19.7
8,O=C(CN1CCOCC1)Nc1ccc(Br)cc1C(=O)c1ccccc1,-32.4
9,Cc1ccc(NC(=O)NC(=O)CSc2nnc(-c3ccc(Cl)cc3Cl)n2N)c(C)c1,-6.38
10,O=C(Nc1ccc(N2CCCCC2)cc1)c1cccnc1Cl,13.4
11,O=C(NCc1ccccc1)c1ccc2nnsc2c1,-1.17
12,CN(C)CCOc1ccccc1-c1ccccc1.O=C(O)C(=O)O,-4.52
13,CCc1nc(SCC(=O)Nc2nnc(CC)s2)c2c(=O)n(C)c(=O)n(C)c2n1,4.23
14,Cc1ccc(C)c(S(=O)(=O)N2CCN(C(=O)CCNC(=O)c3ccc(Br)cc3)CC2)c1,-33.4
15,C(#CCN1CCOCC1)COCc1ccccc1.Cl,11.1
16,C(=C\c1ccccc1)/CSc1nnc(-c2cccnc2)n1Cc1ccco1,-70.8
17,CN1CCN(C2=Cc3ccccc3Sc3cc(F)c(F)cc32)CC1.CS(=O)(=O)O,-22.5
18,O=c1[nH]nc(Cc2ccc3ccccc3n2)c2ccccc12,1.36
19,COc1cccc(/C=C2/Sc3ccc(C(=O)NCCCN4CCCC4)cc3NC2=O)c1,-59.8
20,O=C(COC(=O)c1ccccc1C(=O)N1CCN(c2ccccc2)CC1)Nc1ccc(F)cc1,-21.6
21,COc1cccc(C2=CC(c3ccccc3)n3ncnc3N2)c1 (stereo not drawn),-2.39
22,CN(CC(=O)NC(=O)NCc1ccco1)Cc1nc2ccccc2c(=O)[nH]1,-3.41

row,Structure (SMILES),"hERG current change (%, negative = inhibition) at 10uM [%]"
1,O=C(c1cc(-c2ccncc2)nc2ccccc12)N1CCC2(CC1)OCCO2,-25.9
2,COc1ccc(C(=O)COC(=O)CN2C(=O)NC(C)(C)C2=O)cc1OC,-1.87
3,O=C(Cc1ccccc1)N1CCN(S(=O)(=O)c2cccc([N+](=O)[O-])c2)CC1,-22.2
4,O=C(CN(CC1CCCO1)C(=O)CNS(=O)(=O)c1ccccc1)NCc1ccc(F)cc1 (stereo not drawn),11.9
5,CC(CNC(=O)c1ccc(N)cc1)NC(=O)c1ccc(N)cc1 (stereo not drawn),9.03
6,CCCN(CC(=O)Nc1ccccc1C)C(=O)c1ccc(N2CCOCC2)c([N+](=O)[O-])c1,-70.3
7,CS(=O)(=O)c1nc(S(=O)(=O)c2ccc(Cl)cc2)c(NCCN2CCOCC2)s1,-31.6
8,COc1ccc(N2CC(C(=O)N3CCN(c4ccccc4)CC3)CC2=O)cc1 (stereo not drawn),-41.6
9,COc1ccc(C(=O)Nc2cc(Cl)ccc2-n2cncn2)c(OC)c1OC,-14.4
10,COc1ccc(NC(=O)c2sc3ncnc(N4CCN(c5ccccn5)CC4)c3c2C)cc1Cl,-23
11,O=C(NCC(c1ccco1)N1CCc2ccccc2C1)c1cccc(F)c1 (stereo not drawn),-63.5
12,CCOc1ccc(N2CC(C(=O)Nc3nnc(CC)s3)CC2=O)cc1 (stereo not drawn),-53.6
13,N#C/C(=C\c1ccc(O)c(O)c1)C(=O)NCCCc1ccccc1,-1.59
14,Cc1ccc(NC(=O)Cn2c(=O)n(CCC(=O)NC3CCN(Cc4ccccc4)CC3)c(=O)c3ccccc32)cc1,-1.53
15,Cc1ccc(/C=C(/C#N)c2nc(CCN3C(=O)c4ccccc4C3=O)cs2)cc1,21.6
16,Cc1ccc2nc(C)n(-c3ccc(F)cc3)c(=O)c2c1,21.3
17,CC(CC(=O)Nc1ccc(S(=O)(=O)N2CCOCC2)cc1)c1ccccc1 (stereo not drawn),-4.25
18,CN1CCN(c2ccc(Cl)cc2NC(=O)c2ccc(=O)n(C)n2)CC1,-58.3
19,Cc1cc(C)n2nc(SC(C)C(=O)N3CCC4(CC3)OCCO4)nc2n1 (stereo not drawn),-0.197
20,COc1ccc(Nc2nc(-c3ccccc3)nc3ccccc23)c(OC)c1,-1.67
21,CCNC(=O)c1ccc(N(C)S(=O)(=O)c2cccs2)cc1,26.5
22,CCOc1ccc(OCC(=O)OCC(=O)N2CCN(C(=O)c3ccco3)CC2)cc1,-21.9

row,Structure (SMILES),"hERG current change (%, negative = inhibition) at 10uM [%]"
1,COc1cccc(CN2C(=O)C(C)N(C(=O)c3ccccc3)c3ccccc32)c1 (stereo not drawn),-5.44
2,Cc1cccc(OCCNc2ccc([N+](=O)[O-])cn2)c1,-21.3
3,CCCCN(CC)Cc1ccc(CNC(=S)Nc2c(C)cc(C)cc2C)o1,-54.8
4,CC(=O)Nc1ccc(C(=O)N/N=C/c2ccccc2OCc2ccccc2)cc1,29.2
5,COc1ccc(C2N(Cc3ccccc3)CCN2Cc2ccccc2)cc1[N+](=O)[O-],-29.9
6,COc1ccc2cc(C(=O)C3CCCN(Cc4cnc(C)s4)C3)ccc2c1 (stereo not drawn),-28.8
7,CCCCC(=O)N1C/C=C\[C@H](c2ccc(OC)cc2)N(Cc2ccc(F)cc2)C(=O)[C@@H]1C,-68.6
8,Cc1cccc(OCC(=O)N2CCN(C(=O)Cc3ccccc3)CC2)c1,-13.2
9,CC(O/N=C/c1ccc(OC(F)F)cc1)C(=O)Nc1cccc(S(=O)(=O)N2CCOCC2)c1 (stereo not drawn),-60.5
10,O=C(Nc1ccc2c(c1)OCO2)C1CCN(C(=O)c2ccc(Cl)cc2)CC1,-73.5
11,Cc1cccc(C)c1NC(=O)CN(C)C(=O)c1ccccc1Sc1ccccc1C#N,-4.76
12,CCCNC(=O)c1ccc(C)c(NC(=O)C2=C(C)OCCS2)c1,3.06
13,O=c1[nH]c(=O)n(Cc2ccccc2)c(O)c1/C=N/Nc1c(F)c(F)c(F)c(F)c1F,3.83
14,CCC(=O)N1CCN(c2ccc(NC(=S)NC(=O)c3cccc([N+](=O)[O-])c3)cc2)CC1,2.13
15,COc1cccc(-c2sc3ccc(OC)cc3c2C#CCC(C)O)c1 (stereo not drawn),25.8
16,COc1cc(N)c(Cl)cc1C(=O)OCC(=O)c1ccc2c(c1)NC(=O)CO2,1.68
17,Cc1cc(NC(=O)c2ccccc2)sc1C,5.55
18,COc1cc2cc(CCOC(=O)c3ccc(C#N)cc3)oc(=O)c2cc1OC,-37.9
19,COC(=O)c1ccc(N2C(=O)C3CC=CC(C)C3C2=O)cc1 (stereo not drawn),19.3
20,COc1ccccc1CCNC(=O)CCC(=O)N1CC2C[C@@H](C1)Cn1c2cccc1=O,6.31
21,COc1ccc(N2CCC(CNC(=O)Nc3ccc(Cl)cc3)C2)cc1 (stereo not drawn),11.5
22,CC(C)Oc1ccc(C(=O)NCC(=O)N2CCN(S(=O)(=O)/C=C/c3ccccc3)CC2)cc1,-67.6

row,Structure (SMILES),"hERG current change (%, negative = inhibition) at 10uM [%]"
1,Cc1ccc(CSCC(=O)N(C)CC(=O)Nc2c(Cl)cccc2Cl)cc1,-9.07
2,CN(CC(=O)Nc1ccccc1Cl)C(=O)CSc1nnc(-c2ccco2)o1,-7.79
3,O=C(c1ccccc1)N1CCN(c2ccc(NCc3ccc4c(c3)OCO4)cc2)CC1,-12.2
4,O=C(c1ccccc1)c1cccc(NC(=O)c2ccc(Br)o2)c1,-61.1
5,COc1ccccc1OCC(=O)N1CCN(c2ccccc2OC)CC1,1.3
6,CCOC(=O)c1[nH]c2ccc(OC)cc2c1NS(=O)(=O)c1ccc(Cl)s1,12.9
7,O=C(NCc1ccccc1)NS(=O)(=O)c1ccccc1Cl,-4.3
8,NC(=O)c1ccc(Oc2ncc(C(F)(F)F)cc2Cl)cc1,-3.77
9,COc1ccc(-n2cnc3cc(NCc4ccco4)ccc32)cc1,-67.3
10,CCOC(=O)CCNC(=O)N1CCCC(C(=O)c2cccc(OC(C)C)c2)C1 (stereo not drawn),-10.3
11,CCN(CC)c1ccc(N2C(=NC(=O)C3CCCO3)SC3CS(=O)(=O)CC32)cc1 (stereo not drawn),3.6
12,CCN(CC)CCCNC(=O)c1cc2c(-c3cccc(OC)c3)nn(C)c2s1,-44.7
13,O=C(O)C1CC(c2ccccc2)=Nc2ccccc2S1 (stereo not drawn),1.43
14,C=C(C)Cn1c(-c2ccc(OC)cc2)nc2ccccc21,-23.4
15,CCCc1cc(=O)oc2cc(C)cc(OC(C)C(=O)NCCCn3ccnc3)c12 (stereo not drawn),-65.3
16,c1csc(-c2nn3c(Cn4nnc5ccccc54)nnc3s2)c1,16.6
17,COc1ccc(C(=O)CC(=O)Nc2ccc([N+](=O)[O-])cc2)cc1,-1.39
18,O=C(COc1ccccc1Cl)N1CCN(c2ccc(F)cc2)CC1,-6.04
19,OCCC1CN(Cc2cccn2-c2ncccn2)CCN1C1CCCC1 (stereo not drawn),-6.11
20,Cc1ccc(Nc2ccccc2)nn1,18.6
21,CCN(CC)CCCNc1oc(/C=C/c2ccccc2)nc1C#N,-71
